Reference: publication PMC7862700, “An all-to-all approach to the identification of sequence-specific readers for epigenetic DNA modifications on cytosine”

Experiments:
Assay in all cases: DAPPL (digital affinity profiling via proximity ligation, sequencing); 10 mM Tris-HCl pH 7.5, 50 mM NaCl, 1 mM DTT, 4% glycerol, room temperature, 30 min; GST-TFs on glutathione beads, 16-mer random dsDNA library, 0.1% formaldehyde crosslink after washing; high values mean tight binding
FLI1 = biological target: T1, FLI1 (Homo sapiens, UniProt Q01543 1-452); conditions: protein: recombinant; tags: N-terminal GST; dsDNA, one strand shown
T1 sequence: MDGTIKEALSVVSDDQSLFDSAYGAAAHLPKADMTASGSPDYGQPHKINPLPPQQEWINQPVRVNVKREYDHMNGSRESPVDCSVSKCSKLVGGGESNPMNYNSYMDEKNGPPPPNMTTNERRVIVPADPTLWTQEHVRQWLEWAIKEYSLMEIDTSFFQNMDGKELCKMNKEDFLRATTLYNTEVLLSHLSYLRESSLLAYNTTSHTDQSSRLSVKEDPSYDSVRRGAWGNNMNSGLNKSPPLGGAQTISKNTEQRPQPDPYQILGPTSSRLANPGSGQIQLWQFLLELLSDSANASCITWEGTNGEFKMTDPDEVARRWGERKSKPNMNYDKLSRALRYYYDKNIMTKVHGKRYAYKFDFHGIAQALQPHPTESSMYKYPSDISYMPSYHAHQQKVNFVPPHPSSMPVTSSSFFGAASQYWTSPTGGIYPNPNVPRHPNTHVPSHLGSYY
Method in brief: (§1)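 Binding signal is given per hexamer as its read frequency for a factor divided by its frequency in the tag-only sample. GST-fused human transcription factors were expressed in yeast, captured on glutathione beads, barcoded with DNA and pooled with that sample, then incubated with 200 nmole of a 16-mer random double-stranded DNA library in Tris/NaCl/DTT/glycerol buffer for 30 min at room temperature. The pools were then washed, crosslinked, proximity-ligated, amplified by PCR and sequenced on an Illumina NextSeq500.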

ELK1 = biological target: T2, ELK1 (Homo sapiens, UniProt P19419 1-428); conditions: protein: recombinant; tags: N-terminal GST; dsDNA, one strand shown
T2 sequence: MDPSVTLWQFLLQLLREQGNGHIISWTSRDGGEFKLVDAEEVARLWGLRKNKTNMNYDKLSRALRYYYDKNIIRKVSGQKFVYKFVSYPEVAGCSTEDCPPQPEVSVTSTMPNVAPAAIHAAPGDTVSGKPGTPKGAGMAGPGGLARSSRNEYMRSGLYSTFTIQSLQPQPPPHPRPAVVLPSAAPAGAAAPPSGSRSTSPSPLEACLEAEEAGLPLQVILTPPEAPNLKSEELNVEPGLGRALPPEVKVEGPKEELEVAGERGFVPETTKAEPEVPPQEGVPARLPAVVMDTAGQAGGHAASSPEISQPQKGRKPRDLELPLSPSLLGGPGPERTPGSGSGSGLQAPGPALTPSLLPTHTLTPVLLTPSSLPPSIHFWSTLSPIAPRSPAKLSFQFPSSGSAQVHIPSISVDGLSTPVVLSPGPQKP
Method in brief: as §1

GABPA = biological target: T3, GABPA (Homo sapiens, UniProt Q06546 1-454); conditions: protein: recombinant; tags: N-terminal GST; dsDNA, one strand shown
T3 sequence: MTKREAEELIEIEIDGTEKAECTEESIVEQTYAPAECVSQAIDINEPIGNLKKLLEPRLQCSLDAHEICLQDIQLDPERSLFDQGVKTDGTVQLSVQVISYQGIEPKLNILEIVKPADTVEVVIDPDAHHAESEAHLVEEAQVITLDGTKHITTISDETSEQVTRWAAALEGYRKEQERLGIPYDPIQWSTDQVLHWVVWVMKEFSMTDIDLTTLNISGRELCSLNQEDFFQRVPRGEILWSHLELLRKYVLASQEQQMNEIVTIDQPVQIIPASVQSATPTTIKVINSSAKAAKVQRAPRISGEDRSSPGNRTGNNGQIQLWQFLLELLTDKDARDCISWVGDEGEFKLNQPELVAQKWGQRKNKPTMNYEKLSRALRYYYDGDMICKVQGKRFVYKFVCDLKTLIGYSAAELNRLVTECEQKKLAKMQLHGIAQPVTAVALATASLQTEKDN
Method in brief: as §1

ERG = biological target: T4, ERG (Homo sapiens, UniProt P11308 1-479); conditions: protein: recombinant; tags: N-terminal GST; dsDNA, one strand shown
T4 sequence: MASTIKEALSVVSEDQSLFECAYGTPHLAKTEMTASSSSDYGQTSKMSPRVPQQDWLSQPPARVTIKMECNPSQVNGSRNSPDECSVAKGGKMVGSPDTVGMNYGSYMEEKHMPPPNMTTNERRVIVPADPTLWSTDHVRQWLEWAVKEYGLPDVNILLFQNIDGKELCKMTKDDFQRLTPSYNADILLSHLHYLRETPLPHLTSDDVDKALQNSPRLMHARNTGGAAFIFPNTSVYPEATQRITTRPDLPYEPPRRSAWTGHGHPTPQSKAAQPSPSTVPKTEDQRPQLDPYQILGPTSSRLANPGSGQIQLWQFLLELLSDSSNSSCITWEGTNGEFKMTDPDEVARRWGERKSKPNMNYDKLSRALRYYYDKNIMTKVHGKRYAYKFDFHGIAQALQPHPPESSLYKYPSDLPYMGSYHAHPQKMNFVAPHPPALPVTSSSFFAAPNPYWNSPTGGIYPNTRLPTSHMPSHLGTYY
Method in brief: as §1

ELF1 = ELF1 (Homo sapiens, UniProt P32519 1-619); conditions: protein: recombinant; tags: N-terminal GST; dsDNA, one strand shown
Method in brief: as §1

EHF = biological target: T5, EHF (Homo sapiens, UniProt Q9NZC4 1-300); conditions: protein: recombinant; tags: N-terminal GST; dsDNA, one strand shown
T5 sequence: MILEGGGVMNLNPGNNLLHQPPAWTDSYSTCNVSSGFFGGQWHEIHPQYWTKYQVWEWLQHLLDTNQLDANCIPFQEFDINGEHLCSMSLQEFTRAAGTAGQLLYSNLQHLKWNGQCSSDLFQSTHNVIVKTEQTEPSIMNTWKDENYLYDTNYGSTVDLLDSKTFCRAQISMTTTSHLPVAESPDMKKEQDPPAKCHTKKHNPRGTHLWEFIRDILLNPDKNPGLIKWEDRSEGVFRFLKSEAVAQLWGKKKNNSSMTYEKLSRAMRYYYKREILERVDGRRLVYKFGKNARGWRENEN
Method in brief: as §1

SPI1 = SPI1 (Homo sapiens, UniProt P17947 1-270); conditions: protein: recombinant; tags: N-terminal GST; dsDNA, one strand shown
Method in brief: as §1

SPIB = SPIB (Homo sapiens, UniProt Q01892 1-262); conditions: protein: recombinant; tags: N-terminal GST; dsDNA, one strand shown
Method in brief: as §1

ELK3 = biological target: T6, ELK3 (Homo sapiens, UniProt P41970 1-407); conditions: protein: recombinant; tags: N-terminal GST; dsDNA, one strand shown
T6 sequence: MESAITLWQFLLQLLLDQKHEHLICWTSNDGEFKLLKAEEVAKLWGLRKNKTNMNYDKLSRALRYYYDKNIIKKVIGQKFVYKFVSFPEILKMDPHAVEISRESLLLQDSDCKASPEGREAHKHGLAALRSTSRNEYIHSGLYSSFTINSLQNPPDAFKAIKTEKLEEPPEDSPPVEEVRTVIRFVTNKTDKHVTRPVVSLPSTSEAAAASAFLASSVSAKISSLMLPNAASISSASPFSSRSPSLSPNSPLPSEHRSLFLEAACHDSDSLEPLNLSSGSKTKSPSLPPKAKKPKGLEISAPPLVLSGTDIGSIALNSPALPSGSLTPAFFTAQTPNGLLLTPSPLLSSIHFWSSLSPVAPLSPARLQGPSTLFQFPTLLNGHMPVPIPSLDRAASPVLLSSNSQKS
Method in brief: as §1

FEV = biological target: T7, FEV (Homo sapiens, UniProt Q99581 1-238); conditions: protein: recombinant; tags: N-terminal GST; dsDNA, one strand shown
T7 sequence: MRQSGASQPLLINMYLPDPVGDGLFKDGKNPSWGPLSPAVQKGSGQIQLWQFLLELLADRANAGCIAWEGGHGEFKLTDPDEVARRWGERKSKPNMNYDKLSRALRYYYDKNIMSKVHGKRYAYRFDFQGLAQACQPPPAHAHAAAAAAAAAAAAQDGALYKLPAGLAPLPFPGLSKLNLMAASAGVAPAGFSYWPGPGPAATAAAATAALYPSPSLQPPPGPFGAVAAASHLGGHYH
Method in brief: as §1

ETV5 = ETV5 (Homo sapiens, UniProt P41161 1-510); conditions: protein: recombinant; tags: N-terminal GST; dsDNA, one strand shown
Method in brief: as §1

HSF1 = HSF1 (Homo sapiens, UniProt Q00613 1-529); conditions: protein: recombinant; tags: N-terminal GST; chain copies: 3; dsDNA, one strand shown
Method in brief: as §1

SPIC = biological target: T8, SPIC (Homo sapiens, UniProt Q8N5J4 1-248); conditions: protein: recombinant; tags: N-terminal GST; dsDNA, one strand shown
T8 sequence: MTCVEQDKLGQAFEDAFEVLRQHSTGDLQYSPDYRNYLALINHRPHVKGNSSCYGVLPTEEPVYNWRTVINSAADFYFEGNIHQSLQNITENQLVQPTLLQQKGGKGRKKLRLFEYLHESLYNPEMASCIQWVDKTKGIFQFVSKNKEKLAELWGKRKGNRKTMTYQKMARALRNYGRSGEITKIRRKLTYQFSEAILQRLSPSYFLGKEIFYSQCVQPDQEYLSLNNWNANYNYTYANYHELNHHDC
Method in brief: as §1

ELF4 = ELF4 (Homo sapiens, UniProt Q99607 1-663); conditions: protein: recombinant; tags: N-terminal GST; dsDNA, one strand shown
Method in brief: as §1

ELK4 = biological target: T9, ELK4 (Homo sapiens, UniProt P28324-2 1-405); conditions: protein: recombinant; tags: N-terminal GST; dsDNA, one strand shown
T9 sequence: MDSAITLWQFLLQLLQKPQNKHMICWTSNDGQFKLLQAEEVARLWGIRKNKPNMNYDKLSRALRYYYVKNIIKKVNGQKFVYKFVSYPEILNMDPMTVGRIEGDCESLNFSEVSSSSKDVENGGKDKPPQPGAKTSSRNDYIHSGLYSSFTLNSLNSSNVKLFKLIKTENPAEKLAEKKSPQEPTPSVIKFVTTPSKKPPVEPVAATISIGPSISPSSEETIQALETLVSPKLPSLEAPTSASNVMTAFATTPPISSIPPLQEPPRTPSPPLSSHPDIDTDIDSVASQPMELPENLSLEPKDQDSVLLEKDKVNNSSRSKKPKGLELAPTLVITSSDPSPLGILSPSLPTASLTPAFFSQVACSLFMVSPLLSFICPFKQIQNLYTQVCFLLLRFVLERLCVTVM
Method in brief: as §1

ETV2 = biological target: T10, ETV2 (Homo sapiens, UniProt O00321 1-342); conditions: protein: recombinant; tags: N-terminal GST; dsDNA, one strand shown
T10 sequence: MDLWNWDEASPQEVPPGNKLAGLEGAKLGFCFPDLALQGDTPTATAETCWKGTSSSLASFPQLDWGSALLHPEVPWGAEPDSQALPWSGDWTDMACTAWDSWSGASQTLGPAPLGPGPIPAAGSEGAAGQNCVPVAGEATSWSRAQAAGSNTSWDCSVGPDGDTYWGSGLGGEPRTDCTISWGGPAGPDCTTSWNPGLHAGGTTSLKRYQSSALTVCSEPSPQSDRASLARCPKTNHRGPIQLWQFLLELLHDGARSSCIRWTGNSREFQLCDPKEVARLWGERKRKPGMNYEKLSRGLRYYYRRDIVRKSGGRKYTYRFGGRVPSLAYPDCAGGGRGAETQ
Method in brief: as §1

ELF3 = biological target: T11, ELF3 (Homo sapiens, UniProt P78545 1-371); conditions: protein: recombinant; tags: N-terminal GST; dsDNA, one strand shown
T11 sequence: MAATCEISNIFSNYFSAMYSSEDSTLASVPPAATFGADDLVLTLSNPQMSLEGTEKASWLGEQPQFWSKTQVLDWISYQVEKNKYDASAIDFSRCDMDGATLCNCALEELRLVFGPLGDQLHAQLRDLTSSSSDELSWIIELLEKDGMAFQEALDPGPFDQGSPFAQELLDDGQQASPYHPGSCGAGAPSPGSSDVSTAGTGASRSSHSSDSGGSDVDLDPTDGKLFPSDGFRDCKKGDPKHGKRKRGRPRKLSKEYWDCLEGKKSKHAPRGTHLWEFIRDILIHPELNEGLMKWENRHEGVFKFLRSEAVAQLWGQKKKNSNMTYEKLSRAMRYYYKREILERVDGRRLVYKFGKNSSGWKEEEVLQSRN
Method in brief: as §1

CRX = CRX (Homo sapiens, UniProt O43186 1-299); conditions: protein: recombinant; tags: N-terminal GST; dsDNA, one strand shown
Method in brief: as §1

ETV1 = ETV1 (Homo sapiens, UniProt P50549 1-477); conditions: protein: recombinant; tags: N-terminal GST; dsDNA, one strand shown
Method in brief: as §1

Sequence of SPIB (Q01892 whole entry): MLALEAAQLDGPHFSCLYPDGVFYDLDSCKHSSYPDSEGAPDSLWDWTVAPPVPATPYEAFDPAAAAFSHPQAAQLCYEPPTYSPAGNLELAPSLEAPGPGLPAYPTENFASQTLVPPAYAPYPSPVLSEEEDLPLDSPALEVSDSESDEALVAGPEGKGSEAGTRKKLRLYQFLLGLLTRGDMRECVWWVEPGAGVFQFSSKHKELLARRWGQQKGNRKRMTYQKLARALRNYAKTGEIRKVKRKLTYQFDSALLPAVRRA
Sequence of CRX (O43186 whole entry): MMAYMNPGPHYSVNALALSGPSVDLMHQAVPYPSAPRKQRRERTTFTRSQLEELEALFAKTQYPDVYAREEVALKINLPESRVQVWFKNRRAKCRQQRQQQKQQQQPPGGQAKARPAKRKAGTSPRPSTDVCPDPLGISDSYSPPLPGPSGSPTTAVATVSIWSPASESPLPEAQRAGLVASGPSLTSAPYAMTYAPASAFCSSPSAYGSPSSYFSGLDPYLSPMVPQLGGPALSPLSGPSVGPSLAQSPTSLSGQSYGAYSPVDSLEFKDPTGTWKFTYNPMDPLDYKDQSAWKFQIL
Sequence of ELF1 (P32519 whole entry): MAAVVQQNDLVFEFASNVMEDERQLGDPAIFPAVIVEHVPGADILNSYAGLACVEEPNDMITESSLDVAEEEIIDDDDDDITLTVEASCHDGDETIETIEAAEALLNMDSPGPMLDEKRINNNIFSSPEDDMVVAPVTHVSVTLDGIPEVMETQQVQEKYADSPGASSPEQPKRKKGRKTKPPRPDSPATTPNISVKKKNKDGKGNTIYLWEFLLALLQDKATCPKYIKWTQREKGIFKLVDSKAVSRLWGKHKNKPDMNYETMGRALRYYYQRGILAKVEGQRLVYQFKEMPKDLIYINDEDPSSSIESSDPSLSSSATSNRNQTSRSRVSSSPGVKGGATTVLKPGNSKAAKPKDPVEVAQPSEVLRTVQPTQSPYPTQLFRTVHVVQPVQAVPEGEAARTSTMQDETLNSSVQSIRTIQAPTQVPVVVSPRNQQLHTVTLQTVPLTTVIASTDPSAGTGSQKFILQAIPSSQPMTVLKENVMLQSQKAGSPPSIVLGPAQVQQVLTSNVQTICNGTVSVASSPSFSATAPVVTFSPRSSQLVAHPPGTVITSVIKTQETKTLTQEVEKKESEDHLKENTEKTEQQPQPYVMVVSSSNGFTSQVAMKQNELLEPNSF
Sequence of HSF1 (Q00613 whole entry): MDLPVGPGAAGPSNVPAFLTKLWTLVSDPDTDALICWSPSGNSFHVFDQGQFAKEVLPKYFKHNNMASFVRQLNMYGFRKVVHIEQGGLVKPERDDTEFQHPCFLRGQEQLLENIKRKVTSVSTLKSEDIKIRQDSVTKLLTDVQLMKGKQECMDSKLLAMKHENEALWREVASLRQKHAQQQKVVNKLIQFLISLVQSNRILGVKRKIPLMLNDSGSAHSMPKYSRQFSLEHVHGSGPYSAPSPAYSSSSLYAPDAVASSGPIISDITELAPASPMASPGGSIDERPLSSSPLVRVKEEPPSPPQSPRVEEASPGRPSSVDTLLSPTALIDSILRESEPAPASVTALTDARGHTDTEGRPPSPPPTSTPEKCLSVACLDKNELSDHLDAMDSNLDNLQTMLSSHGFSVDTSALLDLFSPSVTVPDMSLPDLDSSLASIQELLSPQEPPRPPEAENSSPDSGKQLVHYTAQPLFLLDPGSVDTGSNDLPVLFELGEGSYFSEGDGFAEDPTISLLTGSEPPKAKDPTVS
Sequence of ETV5 (P41161 whole entry): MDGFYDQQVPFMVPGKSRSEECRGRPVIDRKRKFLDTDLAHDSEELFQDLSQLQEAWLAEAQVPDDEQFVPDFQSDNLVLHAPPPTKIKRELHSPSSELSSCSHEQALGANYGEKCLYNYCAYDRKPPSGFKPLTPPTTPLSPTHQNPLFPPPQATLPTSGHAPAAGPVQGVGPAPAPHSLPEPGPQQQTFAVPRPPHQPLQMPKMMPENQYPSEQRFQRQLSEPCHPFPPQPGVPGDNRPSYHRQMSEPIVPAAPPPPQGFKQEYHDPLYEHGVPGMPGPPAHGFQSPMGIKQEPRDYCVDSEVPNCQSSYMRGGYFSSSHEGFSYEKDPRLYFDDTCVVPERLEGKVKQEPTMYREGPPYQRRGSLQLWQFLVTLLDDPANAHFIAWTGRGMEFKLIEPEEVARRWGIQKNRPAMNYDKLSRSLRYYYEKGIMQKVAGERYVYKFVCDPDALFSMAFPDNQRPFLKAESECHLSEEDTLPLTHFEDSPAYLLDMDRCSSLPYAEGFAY
Sequence of ETV1 (P50549 whole entry): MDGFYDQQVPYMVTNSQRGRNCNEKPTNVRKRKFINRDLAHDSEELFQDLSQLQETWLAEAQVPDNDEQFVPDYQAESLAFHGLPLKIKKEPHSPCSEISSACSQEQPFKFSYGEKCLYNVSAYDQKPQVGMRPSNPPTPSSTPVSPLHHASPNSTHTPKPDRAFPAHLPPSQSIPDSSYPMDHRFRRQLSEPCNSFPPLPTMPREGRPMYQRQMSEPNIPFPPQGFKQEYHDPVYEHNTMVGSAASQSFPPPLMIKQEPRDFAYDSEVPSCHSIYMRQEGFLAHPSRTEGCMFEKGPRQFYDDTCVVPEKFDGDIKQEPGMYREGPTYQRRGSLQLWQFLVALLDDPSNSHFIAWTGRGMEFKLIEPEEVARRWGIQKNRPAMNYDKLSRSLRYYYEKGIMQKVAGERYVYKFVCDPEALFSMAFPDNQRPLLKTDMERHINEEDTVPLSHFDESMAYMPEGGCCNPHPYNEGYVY
Sequence of ELF4 (Q99607 whole entry): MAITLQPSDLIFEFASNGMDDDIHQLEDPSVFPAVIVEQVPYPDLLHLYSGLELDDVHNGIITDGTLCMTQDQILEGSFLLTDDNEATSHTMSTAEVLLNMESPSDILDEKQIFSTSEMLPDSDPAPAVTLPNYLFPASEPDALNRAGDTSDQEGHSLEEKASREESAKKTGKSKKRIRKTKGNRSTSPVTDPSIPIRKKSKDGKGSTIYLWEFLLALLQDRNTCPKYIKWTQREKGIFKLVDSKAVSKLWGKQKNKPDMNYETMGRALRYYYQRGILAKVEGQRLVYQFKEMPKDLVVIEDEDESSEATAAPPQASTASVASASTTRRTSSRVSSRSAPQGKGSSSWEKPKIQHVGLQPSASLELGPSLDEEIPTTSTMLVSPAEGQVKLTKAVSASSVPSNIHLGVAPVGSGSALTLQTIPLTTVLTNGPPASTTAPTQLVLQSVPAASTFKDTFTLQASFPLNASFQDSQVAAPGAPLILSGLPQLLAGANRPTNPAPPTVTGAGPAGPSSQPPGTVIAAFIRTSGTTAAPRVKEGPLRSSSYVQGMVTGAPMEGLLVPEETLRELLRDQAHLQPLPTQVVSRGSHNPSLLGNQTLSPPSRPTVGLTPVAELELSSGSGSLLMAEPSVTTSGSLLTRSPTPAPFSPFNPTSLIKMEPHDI

For CTACCA, the binding signal (FLI1) was 1.27 fold enrichment (6-mer frequency, TF over GST control), the binding signal (ELK1) was 1.27 fold enrichment (6-mer frequency, TF over GST control) and the binding signal (GABPA) was 1.42 fold enrichment (6-mer frequency, TF over GST control). The binding signal (ERG) was 1.29 fold enrichment (6-mer frequency, TF over GST control), the binding signal (ELF1) was 1.39 fold enrichment (6-mer frequency, TF over GST control) and the binding signal (EHF) was 1.22 fold enrichment (6-mer frequency, TF over GST control). The binding signal (SPI1) was 1.26 fold enrichment (6-mer frequency, TF over GST control), the binding signal (SPIB) was 1.23 fold enrichment (6-mer frequency, TF over GST control) and the binding signal (ELK3) was 1.16 fold enrichment (6-mer frequency, TF over GST control). The binding signal (FEV) was 1.14 fold enrichment (6-mer frequency, TF over GST control), the binding signal (ETV5) was 1.2 fold enrichment (6-mer frequency, TF over GST control) and the binding signal (HSF1) was 1.24 fold enrichment (6-mer frequency, TF over GST control). For the same sequence, the binding signal (SPIC) was 1.14 fold enrichment (6-mer frequency, TF over GST control), the binding signal (ELF4) was 1.39 fold enrichment (6-mer frequency, TF over GST control) and the binding signal (ELK4) was 1.24 fold enrichment (6-mer frequency, TF over GST control). The binding signal (ETV2) was 1.1 fold enrichment (6-mer frequency, TF over GST control), the binding signal (ELF3) was 1.17 fold enrichment (6-mer frequency, TF over GST control) and the binding signal (CRX) was 1.09 fold enrichment (6-mer frequency, TF over GST control). For the same sequence, the binding signal (ETV1) was 1.27 fold enrichment (6-mer frequency, TF over GST control).
